For assay [1], the target named is Glucocorticoid receptor (Homo sapiens) (UniProt P04150). Nature of the assay: GR-GFP Redistribution (AID 450;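 active means compounds whose dose series gives a full or clear partial fitted curve of increased nuclear translocation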; further: potency means the concentration at half of the fitted maximal effect). Conditions: U2OS GR-GFP nuclear translocation, laser cytometry, 2 h.
For assay [2] the target is unchanged. Nature of the assay: GR-EFC Redistribution (AID 451; calls by dose curve; further: potency means the concentration at half of the fitted maximal effect). The note with it: CHO-K1 GR-EFC translocation, beta-gal luminescence, 2 h. Summed up: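 Translocation of GR-ED fusion to nuclear EA restores b-gal, read by luminescence after 1 h room-temperature detection. Engineered CHO-K1 biosensor cells, 1,000/well, exposed 2 h at 37 C to titrations up to 46 uM final.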

The target in assay [3] is 3',5'-cyclic-AMP phosphodiesterase 4B (Homo sapiens) (UniProt Q07343). Nature of the assay: qHTS Assay for Inhibitors of PDE-IV (AID 607; active means well fitted activation curve with a large enough effect in the main read-out, with a control signal flat, not every such curve was filed as active; further: % of control where 0% means no effect). Put shortly:
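The readout is membrane depolarisation from a cAMP-sensing CNG channel, detected with a potential dye at ex 535/em 590. Cells were HEK293-derived (endogenous PDE-IV) at 1000 cells/well, titrated up to 22.9 uM final.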
(qHTS replaces the single test concentration by a dilution series.)

Assay [4] has as its target Cytochrome P450 3A4 (Homo sapiens) (UniProt P08684). Nature of the assay: qHTS Assay for Inhibitors and Substrates of Cytochrome P450 3A4 (AID 884). Further: potency means the concentration at half of the fitted maximal effect; nearly all actives have a fitted effect of over 50% in size. Summed up: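 20 nM human CYP3A4 with 25 uM Luciferin-PPXE (at KM) in 200 mM KPO4, preincubated 10 min with compound; NADPH regeneration started a 60 min RT reaction. Luciferin detected by luminescence, normalized to 57 uM ketoconazole as full inhibition.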

Assay [5] has the same target. Nature of the assay: qHTS Assay for Activators of Cytochrome P450 3A4 (AID 885). Further: nearly all actives have a fitted effect of over 65% in size. Put shortly: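 Steps: enzyme/substrate mix dispensed; compound added, 10 min RT; NADPH regeneration solution added, 60 min RT; luciferin detection buffer stops reaction; 20 min later luminescence measured.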
Assay [6] deals with DNA dC->dU-editing enzyme APOBEC-3G (Homo sapiens) (UniProt Q9HC16). Nature of the assay: qHTS for inhibitors of Vif-A3G interactions: Validation (AID 588379). Further: 0% is about no effect. Summed up:
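HeLa cells stably expressing Vif and A3G-eYFP, 700 cells/well, incubated overnight at 37 deg C, then exposed to compound overnight at 37 deg C. Inhibition of Vif-mediated degradation read as increased yellow fluorescence (Ex 488/Em 500-530) by laser-scanning cytometry.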

Assay [7] relates to Zika virus NS2B-NS3 protease. Description: Primary screen GU AMC qHTS for Zika virus inhibitors (AID 1347154).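 Further: 0% = no-inhibitor control and -100% = no-enzyme control; nearly all actives have a fitted effect of over 70% in size.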 Summed up:
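Fluorogenic AMC-substrate cleavage by noncovalent NS2B-NS3 protease complex (25 nM, pH 8.0 Tris buffer with Tween 20) followed for 15 minutes at room temperature (~20% conversion). Percent inhibition from ex340/em450 signal change, fitted by 4-parameter Hill equation.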

A short description of assay [8]: Primary qHTS for small molecule stabilizers of the endoplasmic reticulum resident proteome: Secreted ER Calcium Modulated Protein (SERCaMP) assay (AID 1508630). Further: on the % scale 0 is the no-effect control and ±100 the full control effect. Put shortly: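 GLuc-SERCaMP-expressing SH-SY5Y cells, pretreated 16 h with compound, are challenged with thapsigargin to empty ER calcium stores; after 4 h, coelenterazine is added directly to the medium and luminescence is imaged.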

In assay [9] the target is Mitogen-activated protein kinase 10 (Mus musculus) (UniProt Q61831). Nature of the assay: JNK3 AlphaScreen Assay (AID 530; active means well fitted curve in either direction with a large enough effect, not every such curve was filed as active;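 further: kinase came from lysate of stimulated human HepG2 cells; signal reports phosphorylation of biotinylated GST-cJun 1-79 at Ser73 with 10 µM ATP; on the % scale 0 is the no-effect control and ±100 the full control effect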). Summed up: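 Room-temperature AlphaScreen kinase assay; pre-activated HepG2 lysate as JNK3 source, biotin-GST-cJun(1-79) substrate, 10 uM ATP, compound 15 min preincubation.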
Assay [10] has as its target Lysosomal acid glucosylceramidase (Homo sapiens) (UniProt P04062). Description: Glucocerebrosidase-p2 (AID 348; in the data active means potency below about 10 µM; further: potency means the concentration at half of the fitted maximal effect). The note with it: purified GBA, blue fluorogenic substrate, 40 min. Put shortly:
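Compounds titrated from 0.6 nM upwards against 0.2 nM enzyme in pH 5.9 citric acid/KH2PO4, taurocholate, tween-20; blue fluorogenic substrate 80 uM, 40 min room temperature, stopped and read Ex 365/Em 440 for AC50.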

Assay [11] is described as follows: AP1 Signaling Pathway (AID 357; active means well fitted curve in either direction with a large enough effect, not every such curve was filed as active; further: on the % scale 0 is the no-effect control and ±100 the full control effect). The note with it: ME-180 AP-1-bla reporter, EGF-induced, beta-lactamase ratio, 5 h. Put shortly: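 Modulation of EGF-driven AP-1 transcription was assessed with a beta-lactamase reporter in ME-180 cells. Compound and EC50 EGF were co-incubated 5 hours at 37 °C before 2.5-hour CCF4 loading at room temperature and dual-emission reading.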

Assay [12] can be described thus: NFAT Signaling Pathway (AID 444; active means well fitted curve in either direction with a large enough effect, not every such curve was filed as active;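 further: carbachol stimulus at about its EC50 of 1 µM final; on the % scale 0 is the no-effect control and ±100 the full control effect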). The note with it: Jurkat NFAT-bla M1, carbachol, beta-lactamase ratio, 5 h. Put shortly:
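Read-out: CCF4 FRET ratio (460 nm/530 nm) after 1 h RT dye loading, used for %activity and AC50 from titration series. Cells: Jurkat NFAT-β-lactamase/M1 line, treated with compound plus 1 uM carbachol for 5 h, 37 °C.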

A short description of assay [13]: Stat Signaling Pathway (AID 446; active means well fitted curve in either direction with a large enough effect, not every such curve was filed as active). Conditions: ME-180 SIE beta-lactamase reporter, IL-6 stimulated, 5 h. Summed up:
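Screening format detects activators and inhibitors alike: ME-180 SIE-bla cells stimulated at 40 pM IL-6 for 5 hrs with compound, then dual-emission beta-lactamase read at 405 nm excitation.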

Assay [14] in a line: qHTS Assay for Identification of Small Molecule Agonists for Thrombopoietin (TPO) Signaling Pathway (AID 917). Further: on the % scale 0 is the no-effect control and ±100 the full control effect. Put shortly: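 Reporter: GpIIb promoter–luciferase in murine Ba/F3 expressing human TPO receptor. Pre-starved of IL-3 overnight; compounds with 26 pM TPO, 24 hrs, 37 C/5% CO2; luminescence read.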
The target in assay [15] is Pyruvate kinase (Leishmania mexicana) (UniProt Q27686). Description: qHTS Validation Assay for Inhibitors of Leishmania Mexicana Pyruvate Kinase (AID 945).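 Further: 0% = DMSO only neutral control wells.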 Put shortly: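 The enzyme is a highly purified E451W mutant of LmPYK used at 0.2 nM. It converts 0.5 mM PEP and 0.1 mM ADP over 1 h at room temperature; product ATP is quantified by luciferase luminescence relative to DMSO controls.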

The target in assay [16] is Pyruvate kinase PKM (Homo sapiens) (UniProt P14618). Description: qHTS Assay for Activators of Human Muscle Pyruvate Kinase (AID 954; active means well fitted curve in the direction sought with a large enough effect, not every such curve was filed as active;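 further: 0% = uninhibited enzyme and -100% = no enzyme or full thiadiazolimine inhibition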). Put shortly: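 Reaction: 0.1 nM purified PKM2 with 0.5 mM phosphoenolpyruvate and 0.1 mM ADP, room temperature, 1 h. Readout: luciferase-based ATP luminescence after stop reagent. Activators judged against a 0.3 nM enzyme column.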
Assay [17] concerns the target Alpha-galactosidase A (Homo sapiens) (UniProt P06280). Nature of the assay: Counterscreen for Glucocerebrosidase Inhibitors: qHTS Assay for Human alpha-Galactosidase at pH 4.5 (AID 992). Further: 0% is about no effect. Summed up: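 Concentration-response curves (0.7 nM to 77 uM final) were modeled with the Hill equation to give AC50. Reactions: 2 nM enzyme, 80 uM fluorogenic alpha-galactoside, pH 4.5 citric acid buffer, 20 min, room temperature.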

Assay [18] deals with alpha-glucosidase (Oryza sativa, rice) (UniProt Q653V4). Description: Counterscreen for Glucocerebrosidase Inhibitors: qHTS Assay for Rice alpha-Glucosidase at pH 5.0 (AID 997).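 Further: 0% = full activity with enzyme and -100% = basal without enzyme.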 Summed up:
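Rice alpha-glucosidase (4 nM final) with 400 uM 4-methylumbelliferyl-alpha-D-glucopyranoside in citrate buffer pH 5.0, 20 min at room temperature, stopped at pH 10; fluorescence 365/440 nm, compounds 0.7 nM–77 uM, AC50 from Hill fits.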
In general terms: Counterscreens check selectivity or assay interference.

Assay [19] in a line: qHTS Assay for Lipid Storage Modulators (AID 1519; calls by dose curve). Conditions: Drosophila S3 cells, BODIPY lipid droplet/cell ratio, laser cytometry, cells loaded with oleic acid. Put shortly:
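Cells seeded at 5,000 per well were treated with compounds over a concentration series and loaded with oleic acid (400 uM, as added). Lipid droplet fluorescence (488 nm excitation, 500-530 nm channel) was read by laser-scanning cytometry and normalized to 20 uM Triacsin C.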

The target in assay [20] is Ubiquitin carboxyl-terminal hydrolase 1 (Homo sapiens) (UniProt O94782). Nature of the assay: Inhibitors of USP1/UAF1: Pilot qHTS (AID 504865).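 Further: rhodamine fluorescence freed from ubiquitin-rhodamine substrate followed over time; top concentration of the series differs between compounds; on the % scale 0 is the no-effect control and ±100 the full control effect; nearly all actives have a fitted effect of over 35% in size.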 Summed up:
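Deubiquitinase activity followed as kinetic rhodamine fluorescence release from 150 nM Ub-Rho. 1 nM USP1/UAF1 with compound, after 15 min room-temperature preincubation, in HEPES pH 7.8 buffer containing TCEP, EDTA, BSA and Tween-20.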

The structures appear in SMILES notation. Several values for one entry are separate records, joined by “and”; a condition that tells them apart may be missing. Equal values may be shown once. Results filed as inconclusive are left out. Activity calls are given as the source filed them. Unless noted, the call rests on the fitted dose curve; in most records, active means well fitted curve in the direction sought with a large enough effect; inconclusive means small, poorly fitted or top-dose-only effect, or another doubt; inactive means no such curve, though single readings can be large; an effect the other way counts as inactive or inconclusive. A value given as a limit tells only on which side of the number the result lay.

Sequence of DNA dC->dU-editing enzyme APOBEC-3G (Homo sapiens) (Q9HC16 whole entry, looked up): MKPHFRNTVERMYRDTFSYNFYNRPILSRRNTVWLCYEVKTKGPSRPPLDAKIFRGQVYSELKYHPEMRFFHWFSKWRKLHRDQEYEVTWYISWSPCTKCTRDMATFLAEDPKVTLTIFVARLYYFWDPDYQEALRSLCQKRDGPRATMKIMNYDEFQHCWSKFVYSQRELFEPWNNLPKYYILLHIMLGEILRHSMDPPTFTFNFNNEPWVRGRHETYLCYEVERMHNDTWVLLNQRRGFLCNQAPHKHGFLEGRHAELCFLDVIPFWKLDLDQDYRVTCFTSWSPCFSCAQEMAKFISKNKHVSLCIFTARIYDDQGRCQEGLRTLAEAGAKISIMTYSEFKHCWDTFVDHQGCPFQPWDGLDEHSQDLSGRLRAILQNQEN
Sequence of Cytochrome P450 3A4 (Homo sapiens) (P08684 whole entry, looked up): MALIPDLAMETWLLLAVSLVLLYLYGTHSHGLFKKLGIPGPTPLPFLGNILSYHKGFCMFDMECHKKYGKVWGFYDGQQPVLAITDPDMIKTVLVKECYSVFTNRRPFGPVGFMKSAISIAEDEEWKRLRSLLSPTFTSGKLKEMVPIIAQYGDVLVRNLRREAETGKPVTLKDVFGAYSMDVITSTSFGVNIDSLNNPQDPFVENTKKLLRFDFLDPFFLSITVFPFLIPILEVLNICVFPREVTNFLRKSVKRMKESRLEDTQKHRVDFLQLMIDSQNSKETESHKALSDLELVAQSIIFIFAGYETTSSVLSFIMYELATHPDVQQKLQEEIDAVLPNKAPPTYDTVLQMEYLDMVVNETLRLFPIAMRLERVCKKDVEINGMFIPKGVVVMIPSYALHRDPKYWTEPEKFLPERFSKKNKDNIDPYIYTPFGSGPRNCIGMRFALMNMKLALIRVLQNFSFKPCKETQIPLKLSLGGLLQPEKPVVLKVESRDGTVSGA
Sequence of Glucocorticoid receptor (Homo sapiens) (P04150 whole entry, looked up, the tested form may be a part): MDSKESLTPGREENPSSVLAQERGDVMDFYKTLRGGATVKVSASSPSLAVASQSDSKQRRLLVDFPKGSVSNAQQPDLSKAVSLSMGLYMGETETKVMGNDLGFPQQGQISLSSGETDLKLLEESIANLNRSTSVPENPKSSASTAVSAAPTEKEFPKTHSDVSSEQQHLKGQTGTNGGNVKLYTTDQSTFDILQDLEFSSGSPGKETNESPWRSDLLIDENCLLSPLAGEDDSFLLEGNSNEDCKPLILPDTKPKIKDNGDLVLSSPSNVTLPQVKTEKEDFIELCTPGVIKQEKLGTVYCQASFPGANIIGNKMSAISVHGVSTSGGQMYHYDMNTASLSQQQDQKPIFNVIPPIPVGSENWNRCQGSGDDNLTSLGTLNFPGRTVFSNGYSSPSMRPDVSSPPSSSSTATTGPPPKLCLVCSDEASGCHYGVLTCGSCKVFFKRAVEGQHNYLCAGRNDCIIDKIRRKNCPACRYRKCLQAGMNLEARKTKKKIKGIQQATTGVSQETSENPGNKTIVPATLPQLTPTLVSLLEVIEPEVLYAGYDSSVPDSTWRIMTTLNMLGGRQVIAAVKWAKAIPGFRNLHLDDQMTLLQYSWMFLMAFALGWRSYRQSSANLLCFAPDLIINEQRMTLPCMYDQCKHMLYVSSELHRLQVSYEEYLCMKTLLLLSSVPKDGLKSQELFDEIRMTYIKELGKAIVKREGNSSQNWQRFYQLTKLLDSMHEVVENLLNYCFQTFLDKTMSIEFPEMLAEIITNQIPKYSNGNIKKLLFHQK
Sequence of 3',5'-cyclic-AMP phosphodiesterase 4B (Homo sapiens) (Q07343 whole entry, looked up): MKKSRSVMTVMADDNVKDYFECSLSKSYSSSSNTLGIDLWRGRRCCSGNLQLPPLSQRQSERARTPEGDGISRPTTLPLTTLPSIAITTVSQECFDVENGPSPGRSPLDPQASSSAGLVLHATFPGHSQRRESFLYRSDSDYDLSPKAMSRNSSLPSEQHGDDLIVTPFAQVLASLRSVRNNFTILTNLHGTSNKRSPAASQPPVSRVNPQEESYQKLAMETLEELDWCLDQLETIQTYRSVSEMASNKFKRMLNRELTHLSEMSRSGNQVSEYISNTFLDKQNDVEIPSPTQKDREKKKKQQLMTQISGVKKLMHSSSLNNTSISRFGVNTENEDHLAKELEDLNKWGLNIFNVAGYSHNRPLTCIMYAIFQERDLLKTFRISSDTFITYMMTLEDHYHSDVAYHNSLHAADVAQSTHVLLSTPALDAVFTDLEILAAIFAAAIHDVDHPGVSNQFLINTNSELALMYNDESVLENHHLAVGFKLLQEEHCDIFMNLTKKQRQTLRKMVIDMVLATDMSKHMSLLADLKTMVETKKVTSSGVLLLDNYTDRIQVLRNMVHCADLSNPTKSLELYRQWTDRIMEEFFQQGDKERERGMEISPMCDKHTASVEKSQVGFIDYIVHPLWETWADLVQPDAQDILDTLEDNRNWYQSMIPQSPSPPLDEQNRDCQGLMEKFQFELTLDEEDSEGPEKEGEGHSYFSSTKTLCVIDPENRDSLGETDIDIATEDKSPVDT
Sequence of Ubiquitin carboxyl-terminal hydrolase 1 (Homo sapiens) (O94782 whole entry, looked up): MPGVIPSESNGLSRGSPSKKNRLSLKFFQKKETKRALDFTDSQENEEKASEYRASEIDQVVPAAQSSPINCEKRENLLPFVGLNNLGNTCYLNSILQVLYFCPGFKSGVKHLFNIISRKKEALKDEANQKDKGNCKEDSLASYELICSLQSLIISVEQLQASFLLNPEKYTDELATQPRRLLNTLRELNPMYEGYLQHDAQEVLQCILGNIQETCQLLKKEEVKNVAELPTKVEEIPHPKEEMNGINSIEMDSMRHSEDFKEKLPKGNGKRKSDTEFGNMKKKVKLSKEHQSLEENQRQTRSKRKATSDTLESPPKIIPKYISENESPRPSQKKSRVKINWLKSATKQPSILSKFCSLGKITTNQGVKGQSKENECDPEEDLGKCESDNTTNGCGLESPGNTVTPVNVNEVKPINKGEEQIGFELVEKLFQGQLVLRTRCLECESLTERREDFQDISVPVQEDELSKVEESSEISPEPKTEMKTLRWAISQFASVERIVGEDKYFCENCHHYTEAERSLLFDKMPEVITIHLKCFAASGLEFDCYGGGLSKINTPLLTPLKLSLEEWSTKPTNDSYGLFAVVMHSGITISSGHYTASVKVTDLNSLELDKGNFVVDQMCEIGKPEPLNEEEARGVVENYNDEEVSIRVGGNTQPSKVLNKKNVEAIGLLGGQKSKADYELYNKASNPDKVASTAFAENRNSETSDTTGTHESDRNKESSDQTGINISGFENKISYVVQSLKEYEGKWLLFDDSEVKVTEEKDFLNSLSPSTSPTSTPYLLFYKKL
Sequence of Pyruvate kinase (Leishmania mexicana) (Q27686 2-499 E452W): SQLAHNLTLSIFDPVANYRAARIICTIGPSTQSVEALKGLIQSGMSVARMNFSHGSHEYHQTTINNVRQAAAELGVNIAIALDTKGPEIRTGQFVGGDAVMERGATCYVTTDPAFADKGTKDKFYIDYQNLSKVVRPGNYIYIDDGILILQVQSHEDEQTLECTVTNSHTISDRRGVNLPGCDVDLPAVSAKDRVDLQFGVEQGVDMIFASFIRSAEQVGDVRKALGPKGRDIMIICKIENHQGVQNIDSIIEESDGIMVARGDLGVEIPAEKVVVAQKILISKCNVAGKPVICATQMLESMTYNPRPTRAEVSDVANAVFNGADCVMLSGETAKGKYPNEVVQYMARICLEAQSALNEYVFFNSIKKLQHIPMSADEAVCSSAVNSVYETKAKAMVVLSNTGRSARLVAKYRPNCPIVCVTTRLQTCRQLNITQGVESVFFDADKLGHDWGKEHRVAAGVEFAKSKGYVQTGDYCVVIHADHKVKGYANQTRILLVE
Sequence of Pyruvate kinase PKM (Homo sapiens) (P14618 whole entry, looked up): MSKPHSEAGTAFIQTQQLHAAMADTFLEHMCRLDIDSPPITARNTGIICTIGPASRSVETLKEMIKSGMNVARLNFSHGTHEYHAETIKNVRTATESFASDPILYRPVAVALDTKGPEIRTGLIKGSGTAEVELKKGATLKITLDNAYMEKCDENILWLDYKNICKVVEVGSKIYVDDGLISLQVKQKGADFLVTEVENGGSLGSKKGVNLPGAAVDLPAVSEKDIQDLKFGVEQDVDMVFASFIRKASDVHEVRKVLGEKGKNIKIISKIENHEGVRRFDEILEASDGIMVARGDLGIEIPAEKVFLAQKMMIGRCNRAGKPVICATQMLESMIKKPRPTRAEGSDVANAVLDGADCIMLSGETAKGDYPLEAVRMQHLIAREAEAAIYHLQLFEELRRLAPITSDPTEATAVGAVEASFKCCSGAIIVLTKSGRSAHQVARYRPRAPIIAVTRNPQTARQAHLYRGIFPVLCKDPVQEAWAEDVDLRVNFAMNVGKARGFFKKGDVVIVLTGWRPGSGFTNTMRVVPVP
Sequence of Alpha-galactosidase A (Homo sapiens) (P06280 whole entry, looked up): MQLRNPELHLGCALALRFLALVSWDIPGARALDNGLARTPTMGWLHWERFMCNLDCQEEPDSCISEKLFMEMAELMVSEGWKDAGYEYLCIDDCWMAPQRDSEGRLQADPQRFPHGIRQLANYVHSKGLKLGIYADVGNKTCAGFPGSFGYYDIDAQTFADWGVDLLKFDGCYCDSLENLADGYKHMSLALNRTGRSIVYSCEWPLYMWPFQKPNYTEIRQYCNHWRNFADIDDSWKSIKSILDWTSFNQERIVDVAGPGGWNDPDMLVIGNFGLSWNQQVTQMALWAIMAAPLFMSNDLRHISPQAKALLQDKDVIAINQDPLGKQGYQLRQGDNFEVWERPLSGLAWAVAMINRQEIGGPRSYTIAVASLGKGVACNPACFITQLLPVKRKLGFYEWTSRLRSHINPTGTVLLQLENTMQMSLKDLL

With `CC(=O)NCCc1c(Cc2ccccc2)[nH]c2ccccc12`, the Potency in assay [1] is > 46 µM (inactive); in [2], > 46 µM (inactive); in assay [4], 7.94 µM (active). Besides, the Potency entry in [3], in assay [5], in assay [6], in assay [7] and in assay [8] was “inactive” each time.
As for `COc1cc([C@@H]2c3cc4c(cc3[C@@H](O[C@@H]3O[C@H]5CO[C@@H](C)O[C@@H]5[C@@H](O)[C@H]3O)[C@@H]3COC(=O)[C@@H]23)OCO4)cc(OC)c1O`, the Potency result in assay [9], in [3], in assay [6], in [7] and in assay [8] was “inactive” throughout.
With `CN(C)C/C=C(\c1ccc(Br)cc1)c1cccnc1`, the Potency was > 11.4 µM (inactive) in [10]; > 46 µM (inactive) and > 20.6 µM (inactive) in assay [1]; > 46 µM (inactive) and > 20.6 µM (inactive) and > 9.22 µM (inactive) in assay [2]. For the same molecule, the activity change, negative = inhibition is 5.82% (inactive) in [11] (at 7.69 µM (top of the series)); 4.78% (inactive) in assay [11] (at 17.2 µM (top of the series)); 14.9% (inactive) in assay [11] (at 38 µM (top of the series)); -7.27% (inactive) in [12] (at 7.69 µM (top of the series)); -12.7% (inactive) in assay [12] (at 17.2 µM (top of the series)); -2.94% (inactive) in assay [19] (at 25.7 µM (top of the series)). For the same molecule, the activity, negative = inhibition is 3.29% (inactive) in assay [13] (at 7.69 µM (top of the series)), 7.82% (inactive) in assay [13] (at 17.2 µM (top of the series)) and -15.8% (inactive) in assay [13] (at 38 µM (top of the series)). For the same molecule, the Potency result in [9], in [3], in [14], in assay [15], in [20] and in assay [6] was “inactive” in each case. Besides, the Potency entry in assay [7] is “inactive”. In addition, the result in assay [16], in [17] and in assay [18] was inactive. Also, the values for the max response in assay [19] (measured here: cell count channel max response) and in [19] (measured here: lipid channel max response) were -7.55% and -11.6%, respectively.
Turning to `c1cc2c(cc1C1CCCCC1)c1c3n2CCN[C@H]3CCC1`, the Potency in assay [1] and in assay [2] was > 46 µM (inactive) in each case. Also, the Potency entry in assay [5], in assay [6], in assay [7] and in assay [8] was “inactive” in each case.

These data come from PubChem BioAssay (NCATS).
